Source: PubChem BioAssay
LRH-1 inv ag – NR5A2 inverse agonism in reporter assay. inhibition, % at 3.6 µM. HEK293T StAR-luciferase reporter, LRH-1 transfected, 24 h. AID 602396. O00482. 0.13% of 360,000 active;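 active = inhibition above the mean inhibition of all tested compounds plus 3 SD, cut at about 73% in these data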;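 note: 0% = DMSO wells and 100% = reporter-only cells lacking LRH-1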
SRC2 inh – human SRC2 (NCOA2) inhibition. Q15596. HEK293 GAL4-SRC2 luciferase reporter, luminescence. inhibition, % at 9 µM. 0.17% of 370,000 active;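 active = inhibition above the mean inhibition of all tested compounds plus 3 SD, set per campaign, cut at about 52% in these data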;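 note: 0% = DMSO treated cells and 100% = cells given Gossypol at 36 µM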
Target sequence (Q15596 whole entry, looked up, the tested form may be a part): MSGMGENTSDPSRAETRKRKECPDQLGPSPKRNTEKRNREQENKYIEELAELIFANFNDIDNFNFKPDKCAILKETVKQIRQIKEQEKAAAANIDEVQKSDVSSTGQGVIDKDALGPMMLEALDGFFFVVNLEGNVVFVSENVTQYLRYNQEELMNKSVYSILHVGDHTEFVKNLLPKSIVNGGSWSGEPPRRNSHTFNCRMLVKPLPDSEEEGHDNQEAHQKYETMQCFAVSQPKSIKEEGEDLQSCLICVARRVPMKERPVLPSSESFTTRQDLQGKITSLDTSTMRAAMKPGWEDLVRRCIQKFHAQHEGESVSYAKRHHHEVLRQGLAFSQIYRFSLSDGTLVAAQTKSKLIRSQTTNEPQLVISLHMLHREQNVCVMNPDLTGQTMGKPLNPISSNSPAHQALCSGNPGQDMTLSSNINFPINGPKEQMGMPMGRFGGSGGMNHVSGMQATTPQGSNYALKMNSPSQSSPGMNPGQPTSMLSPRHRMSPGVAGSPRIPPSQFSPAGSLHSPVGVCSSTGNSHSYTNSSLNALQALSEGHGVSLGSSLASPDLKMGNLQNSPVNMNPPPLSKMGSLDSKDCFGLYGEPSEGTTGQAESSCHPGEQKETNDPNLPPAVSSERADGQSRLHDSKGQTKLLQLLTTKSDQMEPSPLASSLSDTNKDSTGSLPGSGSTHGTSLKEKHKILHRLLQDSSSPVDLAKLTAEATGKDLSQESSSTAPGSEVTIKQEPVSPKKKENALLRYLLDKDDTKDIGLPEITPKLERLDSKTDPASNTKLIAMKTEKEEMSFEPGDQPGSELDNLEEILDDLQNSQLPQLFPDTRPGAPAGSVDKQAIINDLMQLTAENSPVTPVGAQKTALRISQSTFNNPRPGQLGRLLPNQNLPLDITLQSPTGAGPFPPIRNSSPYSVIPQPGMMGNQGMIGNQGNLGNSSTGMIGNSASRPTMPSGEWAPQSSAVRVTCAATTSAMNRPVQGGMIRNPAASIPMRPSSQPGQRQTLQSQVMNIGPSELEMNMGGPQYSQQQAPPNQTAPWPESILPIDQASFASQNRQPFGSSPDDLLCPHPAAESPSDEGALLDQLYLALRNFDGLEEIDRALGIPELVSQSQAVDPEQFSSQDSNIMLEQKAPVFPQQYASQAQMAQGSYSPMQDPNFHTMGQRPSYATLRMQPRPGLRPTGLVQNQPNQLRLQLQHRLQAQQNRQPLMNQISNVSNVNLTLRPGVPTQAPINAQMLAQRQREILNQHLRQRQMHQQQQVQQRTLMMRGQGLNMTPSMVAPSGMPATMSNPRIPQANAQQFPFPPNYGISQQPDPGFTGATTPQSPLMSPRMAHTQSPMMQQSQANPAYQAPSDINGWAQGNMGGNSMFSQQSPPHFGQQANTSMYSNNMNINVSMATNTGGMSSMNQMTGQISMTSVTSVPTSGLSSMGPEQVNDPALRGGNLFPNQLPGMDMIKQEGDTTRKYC
NCOA3 inh – inhibits human SRC3 coactivator | AID 588352 | 0.17% of 360,000 active | Q9Y6Q9 | inhibition, % at 3.6 µM | HEK293 GAL4-SRC3 luciferase reporter, luminescence;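 active = inhibition above a per-campaign cutoff, the mean of all compounds plus 3 SD, cut at about 60% in these data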;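 note: 0% = DMSO-treated cells and 100% = gossypol-treated cells at 36 µM; higher means less SRC3-driven luciferase light from the GAL4 reporter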
GalR3 antag – blocks the human galanin receptor 3. AID 651719. inhibition, % at 3 µM. 0.44% of 360,000 active. HEK293 GalR3-CNG cAMP membrane potential fluorescence; galR3 body fused to GalR1 C-terminus;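 active = inhibition above the screen-wide average plus 3 SD, cut at about 13% in these data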;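 note: forskolin and galanin both at EC90 stimulate the cells; cAMP rise reported by CNG channel membrane potential dye signal; 0% = forskolin plus galanin with DMSO and 100% = forskolin alone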
COUP-TFII inh – inhibitors of human COUP-TFII (NR2F2); P24468; HEK293T NGFI-A luciferase reporter, luminescence; 0.7% of 370,000 active; inhibition, % at 8.6 µM;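 active = inhibition above a per-plate cutoff, mean inhibition of test wells between control levels plus 3 SD, cut at about 38% in these data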;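 note: cells cotransfected with COUP-TFII expression vector driving the NGFI-A reporter; 0% = median of COUP-TF2 test wells and 100% = reporter-only cells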
SRC1 inh – inhibitors of human steroid receptor coactivator 1 (SRC1); inhibition, % at 3.6 µM; Q15788; 0.12% of 360,000 active; HEK293 GAL4-SRC1 luciferase reporter, luminescence;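 active = inhibition above the campaign mean plus 3 SD, with each screening campaign given its own cutoff, cut at about 60% in these data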;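 note: 0% = DMSO treated cells and 100% = gossypol at 36 µM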
GalR3 conf – GalR3 (human) antagonism, confirmation; shares compounds with GalR3 antag; HEK293 GalR3 CNG cAMP biosensor, membrane potential fluorescence; galR3 fused to GalR1 carboxy tail; challenged with forskolin and galanin at EC90; inhibition, % at 3 µM; 59% of 1,600 active; AID 652245;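 active = inhibition above the primary screen's cutoff, the mean inhibition of all screened compounds plus 3 SD, cut at about 13% in these data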;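 note: 0% = forskolin plus galanin and 100% = forskolin alone with DMSO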
HEK-CNG parental – acts as nonspecific agonist in parental HEK-CNG cells; shares compounds with GalR3 antag; HEK293-CNG parental cells, cAMP membrane potential fluorescence; normalised: DMSO wells 0%, forskolin wells 100%; activation, % at 3 µM; 10% of 1,600 active; AID 652268; in the data active = activation above about 1.3%
* hit, by the source's call; / = no result given. Rows were chosen to be rich in hits. Some 1.1% of all compounds tested hit in one or more screens of this group.

SMILES	LRH-1 inv ag	SRC2 inh	NCOA3 inh	GalR3 antag	COUP-TFII inh	SRC1 inh	GalR3 conf	HEK-CNG parental
C/C=C/C=C/C(=O)N1C[C@H](C)N(C)C[C@H]1C	/	16	/	/	16	/	/	/
CC(C)C[C@@H]1COc2cccc(N3CCCC3)c2S(=O)(=O)N1C	/	-10	/	/	-11	/	/	/
Nc1nc(=S)c2[nH]cnc2[nH]1	66	14	60	/	2	54	/	/
CCOc1ccc(N(CC)S(=O)(=O)c2c(C)[nH]c(=O)[nH]c2=O)cc1	3	-1	5	-6	6	-17	/	/
Cc1cc(NC(=O)COC(=O)C(Cc2ccccc2)NC(=O)c2ccco2)no1 (stereo unspecified)	4	-9	5	13*	12	5	14*	0
Cc1cc(Cl)c(S(=O)(=O)N2CCN(c3ccc(F)cc3)CC2)cc1OCC(=O)NC1CCCCC1	1	6	17	97*	11	18	110*	-1
CCOc1cccc(C=NNC(=O)C(=O)Nc2cccc(C(F)(F)F)c2)c1O	/	18	/	-6	2	/	/	/
C/C(=N\O)c1ccco1	4	-13	-3	/	-6	7	3	0
COC(=O)C1=C[C@@H](C(=O)OC)[C@@H]2C3=C(C(=O)[C@]2(CC(C)C)NC(=O)c2ccccc2)[C@H](C)n2c(=O)n(-c4ccccc4)c(=O)n2[C@@H]3C1	6	3	-7	14*	-3	0	2	0
Cc1cc(NC(=O)CSc2nnc(-c3ccco3)o2)no1	-10	-4	9	/	-23	3	-5	0
Cn1c(=O)c2[nH]c(CCCCc3nc4ccccc4[nH]3)nc2n(C)c1=O	-10	-39	10	-5	-8	-11	/	/
CCCCN(CC)Cc1ccc(CNC(=S)Nc2ccc(C)cc2Cl)o1	9	53*	36	-6	9	15	/	/
CCN(C(C)=O)c1cnc(C=NNC(N)=S)c2ccccc12	66	-10	41	-1	2	16	/	/
COC(=O)[C@]12C[C@H](CC(=O)NCCC(C)C)C(=O)N(Cc3ccco3)C1=C[C@H](C(C)(C)C)O[C@@H]2C	/	-8	/	/	-10	/	/	/
O=C(OC1CCOC1=O)c1ccc(N2CCCC2)c([N+](=O)[O-])c1 (stereo unspecified)	8	-2	1	20*	4	-7	2	0
Cc1ccccc1OCC1CNC(=O)O1 (stereo unspecified)	-1	-5	18	-3	9	-44	/	/
FC(F)(F)c1ccccc1NC(=S)OCCN1CCCC12CCC(c1ccccc1)CC2 (stereo unspecified)	/	/	/	/	24	/	/	/
c1ccc(CN2CCC(Nc3ncnc4sccc34)CC2)cc1	-1	-3	15	3	1	17	/	/
Cc1cc(Nc2cc(C(F)(F)F)cc(C(F)(F)F)c2)cc(=O)n1-c1cc(C(F)(F)F)cc(C(F)(F)F)c1	/	1	/	-3	11	/	/	/
CC(C)CC(c1nnnn1C(C)C)N1CCN(c2ccccc2)CC1 (stereo unspecified)	17	3	-15	/	-13	8	-5	6.9*
N#C/C(N=Nc1ccccc1O)=N\Nc1ccccc1O	-7	11	16	61*	3	-2	84*	-2
COc1cc2c(cc1OC)-c1cc(Nc3ccc(N(C)C)cc3)nc(=O)n1CC2	4	-19	-2	36*	-55	-46	55*	0
O=C(N/N=C/c1cc(Cl)ccc1O)C(=O)Nc1ccccc1OC(F)(F)C(F)F	-13	-2	68*	22*	18	37	66*	-1
CC(COc1cc(F)cc(C#N)c1)CN1CCC(C(O)(c2ccccc2)c2ccccc2)CC1 (stereo unspecified)	/	-2	/	/	0	/	/	/
CCN(CC)c1ccc(S(=O)(=O)Nc2cc(Cl)ccc2Cl)cc1NC(=S)NC(=O)C1CCCC1	-4	11	7	-4	14	5	/	/
SMILES	LRH-1 inv ag	SRC2 inh	NCOA3 inh	GalR3 antag	COUP-TFII inh	SRC1 inh	GalR3 conf	HEK-CNG parental
COc1ccc(OC)c(C2C3=C(COC3=O)Nc3cc4c(cc32)OCO4)c1 (stereo unspecified)	44	-17	11	28*	-83	-25	23*	1.4*
O=C(NC1CCC1)c1ccc(C#Cc2cccc(F)c2)nc1	/	-114	/	/	-38	/	/	/
COc1ccc(-c2cnc3c(NC(C)=O)cc(-c4ccccc4OC)cn23)cc1OC	-2	-25	-14	13*	-25	-11	18*	0
C=CCN(C(=O)[C@@H](C)[C@@H](O)c1ccc(C(C)=O)cc1)c1ccccc1	/	-13	/	/	-10	/	/	/
CCC(C)(C)n1nnnc1CN(Cc1cc2cc(OC)c(OC)cc2[nH]c1=O)C1CCCC1	8	-23	-12	18*	-16	-1	2	0
COc1cccc(-c2cc(C(=O)Nc3ccc(N(C)C(C)=O)cc3)c3cc(Br)ccc3n2)c1	4	23	17	19*	-24	-2	10	1.4*
CCOc1ccc(C2=Nn3c(nnc3-c3ccccc3OC)SC2)cc1	35	2	1	22*	-73	-6	45*	2.2*
CCN(CC(=O)Nc1ccc(NC(C)=O)cc1)CC(=O)Nc1ccccc1C(=O)c1ccccc1	-2	-23	2	17*	21	-8	4	0
COc1ccc(N(CC(=O)Nc2ccccc2C)S(=O)(=O)c2c(C)[nH]c(=O)[nH]c2=O)cc1	7	-1	16	14*	12	2	-6	0
O=C(c1cc(COc2ccc3ncccc3c2)on1)N1CCCC(O)C1 (stereo unspecified)	1	11	16	-7	28	8	/	/
N#Cc1c(N)nc(SCc2ccncc2)c(C#N)c1-c1cccs1	16	-5	22	75*	-4	-4	91*	1
CC1(C)CC(=O)/C(=C(\O)CCCN2C(=O)c3ccccc3C2=O)C(=NCC(=O)O)C1	5	-20	3	15*	-17	-16	1	0
O=C(COC(=O)c1cccnc1)Nc1ccc2c(c1)OCO2	-17	7	14	14*	5	5	-1	0
O=S1(=O)CC2c3ccc(F)cc3CN2CN1CCc1ccccc1 (stereo unspecified)	/	10	/	/	2	/	/	/
CC1=CC(C)(C)N2C(=O)C(=Nc3ccc(O)cc3)c3cccc1c32	-15	-5	-2	16*	6	-18	2	1
CN(CC(=O)Nc1cccc(S(=O)(=O)NC2=NCCCCC2)c1)Cc1ccc(C(C)(C)C)cc1	-3	3	-2	0	4	-2	/	/
